Source: PubChem BioAssay
HSP90 refold inh: HSP90 inhibitors, primary screen, cell lysate, luminescence. inhibition, % at 5.6 µM. Rabbit reticulocyte lysate, luciferase refolding luminescence, 3 h. Heat shock protein HSP 90 (rabbit reticulocyte lysate; luciferase refolding). 290,000 tested, 0.91% active;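 active = inhibition above the screen-wide mean plus 3 SD, computed separately per campaign, cut at about 16% in these data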;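 also: 0% = DMSO wells and 100% = 60 µM geldanamycin wells; inhibitors lower the luminescence because luciferase stays unfolded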
TROY NFkB inh: inhibitors of TROY-driven NF-kB signaling, primary screen, Q293 LMP1-TROYcd cells, NF-kB luciferase, uHTS; Q293 LMP1-TROYcd NF-kB luciferase reporter, 4 h; 360,000 tested, 0.98% active; inhibition, % at 10 µM;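 active = compounds whose plate-normalised and pattern-corrected inhibition of the luciferase reporter signal at the single screening dose is 50% or more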
EBV LMP1 NFkB: EBV LMP1-driven NF-kappaB luciferase reporter inhibitors, primary screen, cell-based, luminescence, single point; LMP1-induced NF-kappaB luciferase reporter cells; inhibition, % at 12.5 µM; 350,000 tested, 0.69% active; in the data active = inhibition above about 41%;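 also: 0% = neutral control wells and 100% = reference inhibitor control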
HSF-1 act: HSF-1 activators, primary screen, NIH3T3-HGL cells, MG132 stress, luminescence, single point; NIH3T3-HGL HSF-1 luciferase reporter, 8 h; 100% = twice DMSO control signal; AID 504408, 2011; 300,000 tested, 1.7% active; activation, % at 9 µM;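 active = mean replicate activation of at least 50% with a set share of replicates each reaching 50%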;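 also: 0% = median of the neutral control wells and 100% = twice that signal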
HSF1 inh: HSF1 inhibitors in luciferase reporter cells, primary screen, cell-based, NIH3T3, luminescence; NIH3T3-HGL HSE-luciferase, MG132-induced, luminescence 8 h; hits give low values; activity change, negative = inhibition, % at 7.5 µM (by protocol); 300,000 tested, 0.77% active; AID 2098, 2009;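 active = more than half of replicate wells show activity change below -50%, luminescence cut by over half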;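 also: luciferase reports HSF-1 transcriptional activity via heat shock element; 0% = median of DMSO wells and -100% = zero luminescence signal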
TWEAK-Fn14 inh: inhibitors of TWEAK-Fn14 signaling, primary screen, luciferase reporter cells, uHTS. TWEAK-stimulated Fn14 reporter cells, luciferase luminescence, 8 h. inhibition, % at 10 µM. 360,000 tested, 2% active; in the data active = inhibition above about 50%
An asterisk follows results filed as active; nt = not tested or not shown. An excerpt weighted towards active compounds, which were near 4.7% of everything screened.

SMILES | HSP90 refold inh | TROY NFkB inh | EBV LMP1 NFkB | HSF-1 act | HSF1 inh | TWEAK-Fn14 inh
CCn1c(SC(C)C)nnc1-c1c[nH]c2ccccc12 | 1 | -10 | 84* | -3 | 1 | 3
COC(=O)c1ccccc1COc1cccn2c(N(C)Cc3cccs3)c(C)nc12 | nt | 8 | nt | nt | nt | -5
CCCC12CN3CC(C)(CN(C1)C3c1ccc3c(c1)OCO3)C2=O (stereo not given) | -1 | nt | -7 | 66* | 31 | 16
C[C@@H]1CN([C@H](C)CO)C(=O)CCCn2nncc2CO[C@H]1CN(C)S(C)(=O)=O | nt | -6 | 1 | nt | nt | -1
Cc1ccc(NC(=O)/C(Cl)=C\c2ccccc2)cc1 | nt | -5 | -11 | 6 | -10 | 42
O=C(Nc1ccc2ccccc2c1)c1cccc([N+](=O)[O-])c1 | 4 | -64 | -35 | 36 | 9 | -36
COc1ccc(-c2nc(-c3cccnc3)no2)cc1OC | -4 | -31 | -7 | 8 | 6 | 84*
N#C/C(=C\c1coc2ccccc2c1=O)C(N)=S | -1 | 8 | -6 | 32 | 11 | 23
COc1c(Cl)cnn(-c2ccccc2)c1=O | -3 | -11 | -1 | 11 | -8 | 14
CCCCNC(=O)C1(C)CCN1Cc1cccc2c(OC)cc(C(=O)OCC)cc12 (stereo not given) | nt | 16 | nt | nt | nt | 22
Cc1c(C(=O)NNC(=O)c2csc(N3CCOCC3)n2)oc2ccc(Br)cc12 | nt | -40 | 5 | nt | nt | -25
CC(=NCc1ccccc1)c1ccc(O)cc1O | nt | -1 | -10 | nt | nt | -2
O=C(Nc1ccccc1)C1=C(c2ccccc2)S(=O)(=O)CCS1(=O)=O | 1 | 87* | 72* | -68 | -62* | 88*
CCC(=O)N1CCC1(C)C(=O)Nc1ccc(OC)c(OC)c1 (stereo not given) | nt | -2 | nt | nt | nt | 12
Cc1ccccc1N=C(c1ccccc1)C1C(=O)c2ccccc2C1=O | nt | 42 | nt | nt | nt | 26
CN(CC1CCCO1)S(=O)(=O)c1ccc(C(=O)Nc2nc3cc4c(cc3s2)OCO4)cc1 (stereo not given) | -1 | 30 | 16 | 3 | -14 | 53*
CC1CCCN(C2=NC(=O)/C(=C/c3cn(-c4ccccc4)nc3-c3cccc(S(=O)(=O)N(C)C)c3)S2)C1 (stereo not given) | 0 | 18 | -7 | 11 | -4 | 5
O=S(=O)(Nc1nc2ccccc2nc1N1CCc2ccccc2C1)c1ccc(Cl)cc1 | -5 | 24 | -3 | 57* | 20 | 72*
Cc1cc(OCc2cc(C(=O)NC(C)c3cnn(C)c3)no2)cc(C)c1Cl (stereo not given) | nt | -41 | -23 | nt | nt | 13
CCC(C)NS(=O)(=O)c1ccc(S(=O)(=O)N(CCc2ccc(OC)c(OC)c2)Cc2cccs2)cc1 (stereo not given) | 2 | 31 | 13 | 13 | 2 | 55*
O=C(N/N=C/C(Br)=C/c1ccccc1)C(O)c1ccccc1 (stereo not given) | 3 | -36 | -16 | 61* | 52 | -24
CCOC(=O)c1ccc(-n2c(CN3CCOCC3)nc3ccc([N+](=O)[O-])cc3c2=O)cc1 | -1 | 33 | -6 | 15 | 5 | -14
CC(C)Nc1nc(Cl)nc(N(C#N)CN2C(=O)c3ccccc3S2(=O)=O)n1 | 0 | 3 | -3 | 118* | 83 | -6
COc1ccc(-c2cccc(N3CCN(c4ccccn4)CC3)n2)cc1OC | nt | 11 | nt | nt | nt | 6
COc1ccc2c(CC(=O)Nc3nccs3)coc2c1 | -5 | -89 | 3 | 72* | 19 | -9
SMILES | HSP90 refold inh | TROY NFkB inh | EBV LMP1 NFkB | HSF-1 act | HSF1 inh | TWEAK-Fn14 inh
O=C(CSc1nnc(-c2ccc(Cl)cc2)n1Cc1ccco1)Nc1ccc2c(c1)OCCO2 | -2 | 52* | 5 | 29 | 4 | 10
O=C(Nc1c(-c2ccc(Cl)cc2)[nH][nH]c1=O)c1ccc(Br)cc1 | nt | 6 | nt | nt | nt | -21
Cc1ccc(C)c(NC(=O)c2cc(-c3cc(C)ccc3O)n[nH]2)c1 | 2 | -14 | -13 | 92* | 48 | -40
Cc1ccnc(NC(=O)c2cc3ccccc3o2)c1 | nt | 60* | 39 | -10 | -14 | 91*
CCCSC1=C(C#N)C(c2ccccc2C)CC(=O)N1 (stereo not given) | -6 | 11 | -4 | 7 | 12 | -2
Clc1ccc(-c2nsc(N3CCOCC3)n2)c(Cl)c1 | 12 | -24 | -13 | 62* | 28 | 23
CC(C)c1ccc(N=Cc2c(O)c3ccccc3oc2=O)cc1 | 14 | 69* | -27 | -3 | 3 | 82*
Cc1nn2c(CN(C(=O)COc3ccccc3)c3ccccc3)nnc2c2ccccc12 | 0 | -6 | -8 | 1 | -9 | 18
COc1cc(C(=O)N2CCN(C(=O)CC(C)C)CC2)cc(OC)c1OC | 0 | -12 | 2 | -78 | -73* | 7
Cc1ccc([C@H]2C[C@@H](O)[C@H](n3cc(COC(=O)c4ccccc4)nn3)CN2C(=O)c2cccs2)cc1 | nt | -9 | -3 | nt | nt | -4
CCOC(=O)c1c(NC(=O)COc2ccccc2C#N)sc2c1CC(C)(C)NC2(C)C | -1 | -4 | -2 | -50 | -53* | 14
COc1ccc(CC(N)c2csc(NC(=O)c3cc(C(C)(C)C)nn3Cc3ccccc3)n2)cc1 (stereo not given) | nt | 16 | nt | nt | nt | 24
C=CCNC(=O)C1CC(=O)N(c2ccc(OCC(=O)Nc3ccccc3)cc2)C1 (stereo not given) | -3 | -19 | -21 | 53* | 21 | -5
Nc1c(C(=O)Nc2ccc3c(c2)OCCO3)nnn1Cc1ccc(Br)cc1 | nt | -53 | -87 | 56* | 30 | -27
COc1ccc(-c2cc(CS(=O)(=O)c3ccccc3)on2)cc1 | 2 | -42 | -40 | 64* | 19 | -20
Cn1c(NC(=O)CCC2CCCCC2)cc(=O)n(C)c1=O | -2 | -46 | -32 | 55* | 36 | 6
OC(c1ccccc1)C(NCc1ccccc1)c1ccccc1 (stereo not given) | nt | -3 | -9 | nt | nt | 9
CCCCNS(=O)(=O)c1cc(-c2nn(C)c(=O)c3ccccc23)ccc1C | 4 | 5 | 8 | 2 | 2 | 7
CCOC(=O)c1c(CSc2nc(C)cc(C)c2C#N)n(C)c2cc(Br)c(OC(C)=O)cc12 | -4 | 27 | 50* | 8 | -1 | 61*
Cc1cc(NC(=O)CSc2cn(CCNC(=O)c3ccc(Cl)cc3)c3ccccc23)no1 | 8 | 71* | -15 | -29 | -23 | 67*
Nc1ccc2c(c1)[nH]c(=O)c1cc(N)ccc12 | nt | -11 | -13 | nt | nt | -9
Cc1ccc(C(=O)N2c3ccccc3N(Cc3ccccc3)C(=O)C2(C)C)cc1 | 6 | 36 | 23 | -10 | 0 | 53*
